# This is one part of a sample in which hits are shown more often than they occur.
# Vaccinia Venus – inhibitors of vaccinia virus (Venus reporter). Vaccinia virus Venus reporter expression, fluorescence. Potency, µM (top dose mostly 36.5 µM), inactives show at the top dose activity change, negative = inhibition, usual class: inhibitors. actives 0.46% (n = 330,000); calls by dose curve; tested in A549 cells; note: potency is the fitted concentration of half-maximal effect; % is set by controls: 0 for no effect and ±100 for the full control effect; nearly all actives have a fitted effect of over 30% in size
# Shiga toxin inh – inhibitors of Shiga toxin in Vero cells; Vero cells, Shiga toxin protein synthesis inhibition reporter; inhibition, % at 38.7 µM; actives 9.2% (n = 290,000); in the data active = inhibition mostly above about 28%, no sharp cut-off; inactive = mostly below about 43%; note: 0% is about no effect
# Cycloheximide cs – affects cycloheximide protein synthesis inhibition readout, counter-screen; AID 2314; cell reporter, cycloheximide protein synthesis inhibition counterscreen; max response, %; actives 12% (n = 300,000); in the data active = max response mostly above about 13%, no sharp cut-off; inactive = mostly below about 14%; note: read at 38.3 µM for the half of the compounds with a filed dose; 0% is about no effect
# Marburg entry inh – inhibitors of Marburg virus binding or cell entry; Marburg virus pseudotyped entry inhibition, cell reporter; Potency, µM (highest dose often 37.8 µM), without a hit: top-dose activity change, negative = inhibition, actives largely listed as inhibitors; actives 1.8% (n = 300,000); AID 540276; calls by dose curve; tested in HEK293 cells; note: potency is the fitted concentration of half-maximal effect; % is set by controls: 0 for no effect and ±100 for the full control effect
# Vaccinia mCherry – inhibitors of vaccinia virus infection (mCherry reporter signal); Vaccinia virus mCherry reporter infection, fluorescence; Potency, µM (top dose mostly 36.5 µM), inactives show at the highest dose activity change, negative = inhibition, hits mostly inhibitors; actives 0.63% (n = 310,000); AID 720579; calls by dose curve; tested in A549 cells; note: potency is the fitted concentration of half-maximal effect; % is set by controls: 0 for no effect and ±100 for the full control effect; nearly all actives have a fitted effect of over 35% in size
# Lassa entry inh – inhibitors of Lassa virus binding or cell entry. Lassa virus pseudotype entry inhibition, cell reporter. Potency, µM (doses to about 37.9 µM), for the others: at the top dose activity change, negative = inhibition, usual class: inhibitors. AID 540256. actives 1.2% (n = 300,000); calls by dose curve; tested in HEK293 cells; note: potency is the fitted concentration of half-maximal effect; % is set by controls: 0 for no effect and ±100 for the full control effect; nearly all actives have a fitted effect of over 50% in size
# The depositor's hits bear a star; i = inactive; ? = inconclusive; . = not tested or not shown; + = active, no number; [ ] = dose if it differs, or a comment.
SMILES,Vaccinia Venus,Shiga toxin inh,Cycloheximide cs,Marburg entry inh,Vaccinia mCherry,Lassa entry inh
O=C(NCCc1ccccc1F)C1CCC(=O)N(Cc2ccccc2F)C1 (configuration not stated),.,25*,18*,.,.,.
Cc1ccccc1S(=O)(=O)N1C[C@H]2CON(C)[C@H]2C[C@H]1c1cccc(-c2ccc(C#N)cc2)c1,-26.8%,.,.,.,i,.
Nc1nc2ccccc2n1C(=O)c1cccs1,-20.1%,91.3*,50.6*,?,-15.8%,?
Cc1ccc2c3c([nH]c2c1C)-c1nonc1CC3,-14.6%,43.9*,20.1*,4.0%,-20.3%,9.0%
O=C(O)c1cc(S(=O)(=O)O)ccc1O,-2.9%,8.9,-3.0,-1.0%,-7.8%,11.1%
CC(=O)Oc1ccc(-c2nc(-c3ccccc3)no2)cc1,-7.3%,.,.,.,27.2%,.
CCOC(=O)c1c(S(=O)(=O)NCC(=O)Nc2cc(C)ccn2)c(C)n(C)c1C,-18.4%,42.2,13.4*,3.4%[46.1 µM],i,?
Cc1c(C(=O)NCc2ccc3c(c2)OCO3)oc2ccc(S(=O)(=O)N3CCCCCC3)cc12,-23.1%,-12.1,-2.6,13µM*,-28.7%,-26.9%
COCCCn1c(=N)c(S(=O)(=O)c2ccccc2)cc2c(=O)n3cccc(C)c3nc21,-2.8%,.,.,3.0%[46.1 µM],-8.4%,1.1%[46.1 µM]
C/C(=N\NC(=O)c1cccc(Cl)c1)C1C(=O)c2ccccc2C1=O,?,73.4*,52.4*,-13.8%,?,?
COc1ccc(C)cc1NC(=O)COC(=O)c1ccccc1SCC(=O)N1CCCC1,-20.3%,.,.,-9.6%,-5.9%,-6.7%
CC(C)(C)c1ccc(OC(=O)N2CCOCC2)cc1,.,69.1*,45.0*,.,.,.
CC(C)Oc1cccc(C(=O)C2CCCN(Cc3cccn3-c3ccccn3)C2)c1 (configuration not stated),-6.4%,-11.8,-6.7,?,-4.7%,11.2µM*
O=C(CSc1ncn[nH]1)c1ccc2c(c1)OCCO2,.,+,18.1*,8.0%,.,4.1%
CCc1nc2ccc(C(=O)O)cc2nc1CC,-3.2%,90.7*,91.1*,2µM*,-13.4%,14.6µM*
CN1CCN(C(=O)c2ccc(COc3ccc(Cl)cc3Cl)cc2)CC1,-23.5%,-6.6,13.3,-8.3%,i,25.2%
COc1ccc2c(c1)CCc1c(C(=O)N3CCCCCC3)noc1-2,-13.7%,114.5*,46.5*,1.2%,-20.1%,48.2%[14.3 µM]
Cc1ccc(/C=N/NC(=O)CSc2nc3ccccc3s2)o1,-10.9%,25.5,12.2*,?,-13.5%,-4.2%
COc1ccc(CN(C(=O)/C=C/c2ccccc2Cl)C2CCS(=O)(=O)C2)cc1 (configuration not stated),.,54.1,34.4*,.,.,.
COc1ccc(-c2cc3nnc(-c4ccccc4)nc3s2)cc1,1.2%,+,49.8*,?,i,-27.9%
O=[N+]([O-])c1cccc(CNC2CCCCCC2)c1,9.0%,-5.6,-3.7,?,-9.1%,-10.4%
O=C(NCC1CC1(Cl)Cl)Nc1ccc(Cl)c(Cl)c1 (configuration not stated),-11.1%,94.3*,15.3,?,i,?
COc1ccc(S(=O)(=O)N(CC(=O)NCc2ccc(C)cc2)c2ccc(Cl)cc2)cc1,-18.4%,.,.,1.4%[46.1 µM],-17.6%,1.7%[46.1 µM]
O=C(Oc1ccc2c(c1)OCO2)c1ccc(F)cc1Cl,.,137.1*,72.2*,?,.,?
O=C(O)c1cccc(N/N=C/c2cccs2)c1,-6.3%,147.0*,83.6*,1.46µM*,-5.4%,5.8µM*
SMILES,Vaccinia Venus,Shiga toxin inh,Cycloheximide cs,Marburg entry inh,Vaccinia mCherry,Lassa entry inh
O=C(Nc1c(C(=O)Nc2cccc(F)c2)oc2ccccc12)c1ccc2c(c1)OCO2,.,30.2,12.0,?,.,15.6%
c1cnc(Oc2ccc3oc4ccccc4c3c2)nc1,-22.0%,56.1*,43.9*,?,-1.8%,-37.0%
CCn1c(SCC(=O)N2CCC(C)CC2)nc2c(c1=O)SCC2,-6.4%,63.6,4.5,1.7%[46.1 µM],-9.4%,?
COc1cc(=O)n2c(c1C(=O)NC(C)c1ccco1)CCN(Cc1ccccc1Cl)CC2 (configuration not stated),0.0%,.,.,.,i,.
CCCN1CCN(c2ncnc3sc(C(=O)Nc4c(C)cc(C)cc4C)c(C)c23)CC1,-23.0%,.,.,.,-13.1%,15.2%[46.1 µM]
C=C(C)CSc1nncn1/N=C/c1ccc(OC)cc1,.,140.5*,55.2*,?,.,?
O=C(NCc1ccc(F)cc1)c1cnccn1,-11.1%,18.8,10.5*,-8.1%[46.1 µM],i,13.4%[46.1 µM]
Clc1ccc(Oc2ccccc2)c2ncccc12,-14.2%,-3.8,-4.1,5.9%[46.1 µM],-20.8%,17.3%[46.1 µM]
CC(C)(C)c1ccc(C(=O)Nc2ccccc2C(=O)NCCN2CCOCC2)cc1,.,35.5,13.1*,.,.,.
COc1ccccc1CCC(=O)OCC(=O)Nc1ccc2[nH]c(=O)[nH]c2c1,-13.2%,.,.,21.8%,-4.9%,-5.6%
Cc1cc(OCc2nc(-c3cccnc3)no2)c(C)cc1Br,-11.9%,7.1,-3.4,4.3%,i,14.1%
COc1ccc(/C=C(/C#N)C(=O)Nc2cc(C)ccc2C)cc1C(=O)O,-12.5%,-8.9,-1.5,?,i,?
COCCNC(=O)c1ccc(-n2c(-c3ccccc3)cc3c2CCCCC3)cc1,-20.8%,.,.,.,-23.5%,?
CC(C)CN(C(=O)c1ccc2c(c1)OCCO2)c1c(N)n(Cc2ccccc2)c(=O)[nH]c1=O,-8.8%,.,.,3.8%,-0.7%,3.4%
CCCN(CC1CCCO1)C(=O)CCc1nnc(CCc2ccc(OC)cc2)o1 (configuration not stated),.,16.0,27.3*,.,.,.
Oc1ccccc1C1CC(c2cccs2)=NC(c2ccc(Cl)cc2)N1 (configuration not stated),.,49.6*,37.3*,.,.,.
COc1ccc(/C=N/NC(=O)c2cccc(NC(=O)c3ccccc3Cl)c2)cc1,-24.3%,40.5,49.5*,?,?,?
Cc1ccc(-c2nc3cc(C(C)C)ccc3o2)cc1NC(=O)c1cc2ccccc2o1,-12.4%,.,.,9.7%[46.1 µM],-17.4%,?
COc1cccc2cc(C(=O)NCc3ccco3)c(=O)oc12,-12.0%,73.8*,34.3*,?,-18.0%,8.0%
CC1CN(S(=O)(=O)c2cc(C(=O)NCCCN3CCCC3=O)ccc2Cl)CC(C)O1 (configuration not stated),-10.7%,.,.,2.24µM*,-14.6%,2.1%
Cc1c(C(=O)NCc2ccc(F)cc2)sc2ncnc(NCC3CCCO3)c12 (configuration not stated),-5.7%,.,.,.,-18.6%,.
CC(=O)c1ccc(NC(=O)/C(=C\c2ccccc2)NC(=O)/C=C/c2ccccc2)cc1,-7.1%,-7.2,2.3,-1.0%[46.1 µM],-16.7%,-0.4%

# Screening results from PubChem BioAssay.
